# Where “and” joins values, the source holds several entries; their conditions need not be identical. Equal values may be shown once. Records with an inconclusive call do not appear. Calls of active or inactive are those of the source. How the source made its calls, unless noted: active means hit-call score of the fitted dose curve at least 0.9, where 1 is the maximum; inconclusive means response in the unintended direction; inactive means score below 0.9.
# Experiments:
# [1] = read-out: solute carrier (SLC22A6), SLC22A6 (gene 9356); assay: LTEA_HepaRG_SLC22A6: Life Technologies and Expression Analysis (LTEA) Assay for solute carrier (SLC22A6) using HepaRG (AID 2283653; active means hit-call score of the fitted dose curve at least 0.9, where 1 is the maximum; inactive means score below 0.9); conditions: mRNA level, 48 h; actives raise or lower the signal
# Method in brief: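 This endpoint tracks SLC22A6 mRNA induction or suppression in human HepaRG cultures after 48 h dosing, concentrations reaching 100 uM. Values derive from bidirectional fitting against DMSO controls.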
# [2] = Tanguay_ZF_120hpf_SWIM_legacy: (Legacy) Oregon State University Tanguay Lab 120 Hour Post-fertilization zebrafish Assay for Swim Bladder Malformation (AID 2283654);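 further: swim bladder malformation in each larva scored yes or no under brightfield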
# Method in brief: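 Scoring is binary for swim bladder defects at 120 hpf, by brightfield inspection of zebrafish larvae. Embryos were exposed singly from 6 hpf after pronase dechorionation, at 28C with 0.64% DMSO; mortality excluded scoring.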
# [3] = Tanguay_ZF_120hpf_NC_legacy: (Legacy) Oregon State University Tanguay Lab 120 Hour Post-fertilization zebrafish Assay for Notochord and Tail Malformation (AID 2283656)
# Method in brief: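 Binary notochord-distortion calls, made by brightfield inspection, form the read-out; activity is fitted in the positive direction against DMSO. Exposure ran statically from 6 to 120 hpf at 28C with 0.64% DMSO.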
# [4] = read-out: solute carrier (SLC10A1), SLC10A1 (gene 6554); assay: LTEA_HepaRG_SLC10A1: Life Technologies and Expression Analysis (LTEA) Assay for solute carrier (SLC10A1) using HepaRG (AID 2283657; active means hit-call score of the fitted dose curve at least 0.9, where 1 is the maximum; inactive means score below 0.9); conditions: mRNA level, 48 h; actives raise or lower the signal
# Method in brief: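 SLC10A1 transcript measured by TaqMan qRT-PCR, housekeeping-normalised, after 48 h chemical treatment of human HepaRG cells. Eight concentrations (half-log, max 100 uM, 0.5% DMSO vehicle) in duplicate; fitted bidirectionally against DMSO baseline.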
# [5] = read-out: matrix metalloproteinase-1 (MMP1), MMP1 (gene 4312); assay: LTEA_HepaRG_MMP1: Life Technologies and Expression Analysis (LTEA) Assay for matrix metalloproteinase-1 (MMP1) using HepaRG (AID 2283658; active means hit-call score of the fitted dose curve at least 0.9, where 1 is the maximum; inactive means score below 0.9); conditions: mRNA level, 48 h; actives raise or lower the signal
# Method in brief: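 Bidirectional concentration-response fitting relative to 0.5% DMSO gives the endpoint, derived from MMP1 mRNA levels (qRT-PCR) in human HepaRG cells treated 48 h with chemicals up to 100 uM.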
# [6] = read-out: ABC Transporter (ABCB1), ABCB1 (gene 5243); assay: CLD_ABCB1_6hr: CellzDirect (CLD) Gene Expression Assay for ABC Transporter (ABCB1) at 6 hours (AID 2283659);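 further: hits raise ABCB1 transcript above the DMSO vehicle baseline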
# Method in brief: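 ABCB1 transcript measured by quantitative nuclease protection assay, chemiluminescent read-out, 6 h after dosing human hepatocyte cultures (0.2% DMSO vehicle, daily redosing). Activity fitted as increase over DMSO baseline; cytotoxicity flagged by phase-contrast morphology.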
# [7] = read-out: Broad substrate specificity ATP-binding cassette transporter ABCG2 (Homo sapiens) (UniProt Q9UNQ0); assay: CLD_ABCG2_6hr: CellzDirect (CLD) Gene Expression Assay for ABC Transporter (ABCG2) at 6 hours (AID 2283660)
# Method in brief: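 ABCG2 mRNA induction measured by qNPA chemiluminescence in human primary hepatocyte cultures, 6 h post-dose. Chemicals tested at several concentrations against a 0.2% DMSO vehicle; positive-direction fit relative to DMSO.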
# [8] = read-out: xenobiotic metabolism (CYP1A1), CYP1A1 (gene 1543); assay: CLD_CYP1A1_6hr: CellzDirect (CLD) Gene Expression Assay for xenobiotic metabolism (CYP1A1) at 6 hours (AID 2283661);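 on AC50: potency for transcript induction above DMSO vehicle baseline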
# Method in brief: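 Read-out 6 h post-dose: qNPA chemiluminescent quantitation of transcript induction against 0.2% DMSO. Cells were cultured primary human hepatocytes from two separate donor preparations; phase-contrast morphology annotated apparent cytotoxicity.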
# [9] = system: Thyroperoxidase (TPO), gene 54314; assay: CCTE_Simmons_AUR_rTPO: CCTE's Amplex UltraRed Assay for Thyroperoxidase (TPO) Inhibition, Simmons Lab (AID 2283662);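 on AC50: potency for loss of signal meaning inhibition of peroxidase activity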
# Method in brief: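 Rat thyroid microsomal TPO + 25 uM AUR in 200 mM K phosphate; cpd 5 nM–87.5 uM [final], 8 conc, 0.5% DMSO; 300 uM H2O2 starts rxn; 37C dark 30 min; endpoint FI 544/590 nm; n=3.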
# [10] = Tanguay_ZF_120hpf_TRUN_legacy: (Legacy) Oregon State University Tanguay Lab 120 Hour Post-fertilization zebrafish Assay for Truncated Body (AID 2283655)
# Method in brief: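 5D wild-type larvae; pronase dechorionation; static exposure 6→120 hpf, 28C; DMSO 0.64% final; 5uM trimethyltin chloride positive control. Readout: presence/absence of truncated body, analyzed relative to DMSO.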
# Sequence of Broad substrate specificity ATP-binding cassette transporter ABCG2 (Homo sapiens) (Q9UNQ0 whole entry, looked up): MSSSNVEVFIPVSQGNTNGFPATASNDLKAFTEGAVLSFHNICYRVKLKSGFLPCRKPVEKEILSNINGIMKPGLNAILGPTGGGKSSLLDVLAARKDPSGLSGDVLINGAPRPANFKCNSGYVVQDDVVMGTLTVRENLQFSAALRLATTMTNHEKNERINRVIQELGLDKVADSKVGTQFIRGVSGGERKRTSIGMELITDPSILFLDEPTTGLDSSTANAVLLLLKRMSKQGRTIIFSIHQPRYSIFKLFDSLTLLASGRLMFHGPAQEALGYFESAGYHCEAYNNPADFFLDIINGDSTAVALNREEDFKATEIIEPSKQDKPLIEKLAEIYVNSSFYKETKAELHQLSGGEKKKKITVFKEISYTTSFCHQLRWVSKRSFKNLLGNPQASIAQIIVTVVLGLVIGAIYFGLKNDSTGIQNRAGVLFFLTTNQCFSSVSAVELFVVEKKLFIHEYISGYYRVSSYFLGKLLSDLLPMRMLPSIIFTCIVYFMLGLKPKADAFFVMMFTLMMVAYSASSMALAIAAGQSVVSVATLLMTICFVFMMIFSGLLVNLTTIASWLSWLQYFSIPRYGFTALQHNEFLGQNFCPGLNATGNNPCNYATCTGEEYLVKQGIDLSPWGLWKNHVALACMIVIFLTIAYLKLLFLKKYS
structure (smiles),measurement,setting,value
CCCCN(CC)c1c([N+](=O)[O-])cc(C(F)(F)F)cc1[N+](=O)[O-],outcome,[1],inactive
same,outcome,[2],inactive
same,outcome,[3],inactive
same,outcome,[4],inactive
same,outcome,[5],inactive
same,outcome,[6],inactive
same,outcome,[7],inactive
same,outcome,[8],inactive
CCC(=O)Nc1ccc(Cl)c(Cl)c1,outcome,[2],inactive
same,outcome,[3],inactive
same,outcome,[6],inactive
same,AC50,[8],20 µM (active)
same,AC50,[9],36 µM (active)
CC1(C(=O)Nc2ccc(O)c(Cl)c2Cl)CCCCC1,outcome,[1],inactive
same,outcome,[10],inactive
same,outcome,[3],inactive
same,outcome,[4],inactive
same,outcome,[5],inactive
same,outcome,[6],inactive
same,outcome,[7],inactive
same,outcome,[9],inactive
CCCSP(=O)(OCC)SCCC,outcome,[2],inactive
same,outcome,[10],inactive
same,outcome,[3],inactive
same,outcome,[6],inactive
same,outcome,[7],inactive
same,AC50,[8],1.9 µM (active)
same,AC50,[9],19.4 µM (active)
CCOP(=S)(OCC)Oc1ccc2c(C)c(Cl)c(=O)oc2c1,outcome,[1],inactive
same,outcome,[10],inactive
same,outcome,[3],inactive
same,AC50,[4],70.7 µM (active)
same,outcome,[5],inactive
same,outcome,[6],inactive
same,outcome,[7],inactive
same,outcome,[8],inactive
same,AC50,[9],38.5 µM (active)
CCCCOC(=O)[C@@H](C)Oc1ccc(Oc2ccc(C#N)cc2F)cc1,outcome,[3],inactive
same,outcome,[8],inactive
S=C1NCCN1,outcome,[10],inactive
same,outcome,[3],inactive
same,outcome,[6],inactive
same,outcome,[7],inactive
same,AC50,[9],6.05 µM (active)
CN(C)C(=O)Nc1cccc(C(F)(F)F)c1,outcome,[3],inactive
same,outcome,[6],inactive
same,outcome,[7],inactive
same,outcome,[8],inactive
Cc1cc(C2CC2)nc(Nc2ccccc2)n1,outcome,[7],inactive
same,AC50,[8],2.2 µM (active)
CC(C1CC1)C(O)(Cn1cncn1)c1ccc(Cl)cc1 (configuration not stated),outcome,[10],inactive
same,outcome,[3],inactive
same,outcome,[7],inactive
same,AC50,[8],0.0103 µM (active)
CCOP(=S)(OCC)Oc1cc(C)nc(C(C)C)n1,outcome,[3],inactive
same,outcome,[7],inactive
same,AC50,[8],0.682 µM (active)
same,AC50,[9],14.4 µM (active)
C#CCC1=C(C)C(OC(=O)C2C(C=C(C)C)C2(C)C)CC1=O (configuration not stated),outcome,[7],inactive
same,outcome,[8],inactive
same,AC50,[9],40.2 µM (active)
CN1COCN(Cc2cnc(Cl)s2)C1=N[N+](=O)[O-],outcome,[10],inactive
same,outcome,[3],inactive
same,outcome,[7],inactive
CCNc1nc(Cl)nc(NC(C)(C)C#N)n1,outcome,[3],inactive
same,outcome,[6],inactive
CNc1cnn(-c2cccc(C(F)(F)F)c2)c(=O)c1Cl,outcome,[10],inactive
same,outcome,[7],inactive
same,AC50,[8],3.97 µM (active)
CCCCSP(=O)(SCCCC)SCCCC,outcome,[7],inactive
same,AC50,[8],2.38 µM (active)
CSC1=N[C@@](C)(c2ccccc2)C(=O)N1Nc1ccccc1,outcome,[3],inactive
same,outcome,[6],inactive
same,AC50,[8],0.00477 µM (active)
same,AC50,[9],25.7 µM (active)
CC(C)N(C(=O)SCC(Cl)=C(Cl)Cl)C(C)C,outcome,[3],inactive
same,outcome,[7],inactive
same,outcome,[8],inactive
CCCOc1nn(C(=O)NS(=O)(=O)c2ccccc2C(=O)OC)c(=O)n1C,outcome,[3],inactive
same,outcome,[7],inactive
COc1ccc(C(=CC(=O)N2CCOCC2)c2ccc(Cl)cc2)cc1OC,AC50,[10],51.4 µM (active)
same,outcome,[7],inactive
CCOP(=O)(SC(C)CC)N1CCSC1=O (configuration not stated),outcome,[3],inactive
same,outcome,[7],inactive
same,outcome,[8],inactive
same,AC50,[9],43.8 µM (active)
CCC(CC)Nc1c([N+](=O)[O-])cc(C)c(C)c1[N+](=O)[O-],outcome,[10],inactive
same,outcome,[3],inactive
same,outcome,[8],inactive
O=C(O)c1cc(Oc2ccc(C(F)(F)F)cc2Cl)ccc1[N+](=O)[O-],outcome,[10],inactive
same,outcome,[3],inactive
same,outcome,[7],inactive
same,outcome,[8],inactive
CCC(=NOC/C=C/Cl)C1=C(O)CC(C2CCOCC2)CC1=O (configuration not stated),outcome,[3],inactive
same,outcome,[7],inactive
same,outcome,[8],inactive
same,outcome,[9],inactive
CN(C)[C@@H]1C(=O)C(C(N)=O)=C(O)[C@@]2(O)C(=O)C3=C(O)c4c(O)cccc4[C@@](C)(O)[C@H]3[C@H](O)[C@@H]12,outcome,[3],inactive
same,outcome,[7],inactive
same,outcome,[8],inactive
same,AC50,[9],17.5 µM (active) and 10.5 µM (active) and 15.5 µM (active)
CCc1cnc(C2=NC(C)(C(C)C)C(=O)N2)c(C(=O)O)c1 (configuration not stated),outcome,[3],inactive
same,outcome,[8],inactive
C[Si](Cn1cncn1)(c1ccc(F)cc1)c1ccc(F)cc1,AC50,[10],11 µM (active)
same,outcome,[6],inactive
same,outcome,[7],inactive
same,AC50,[8],20 µM (active)
CCCSP(=O)(OCC)Oc1ccc(Br)cc1Cl (configuration not stated),outcome,[10],inactive
same,outcome,[7],inactive
same,AC50,[8],10.2 µM (active)
same,AC50,[9],15.6 µM (active)
CNC(=O)ON=C(SC)C(=O)N(C)C,outcome,[3],inactive
same,outcome,[7],inactive
Cc1ccn2nc(S(=O)(=O)Nc3c(F)cccc3F)nc2n1,outcome,[10],inactive
same,outcome,[3],inactive
same,outcome,[7],inactive
same,outcome,[8],inactive
COP(=O)(OC)SCn1c(=O)oc2cc(Cl)cnc21,outcome,[3],inactive
same,outcome,[7],inactive
same,AC50,[9],7.84 µM (active)
CC1=NNC(=O)N(/N=C/c2cccnc2)C1,outcome,[10],inactive
same,outcome,[3],inactive
same,outcome,[7],inactive
same,AC50,[8],20 µM (active)
FC(F)C(F)(F)OCC(Cn1cncn1)c1ccc(Cl)cc1Cl (configuration not stated),outcome,[3],inactive
same,AC50,[8],2.47 µM (active)
CSc1nnc(C(C)(C)C)c(=O)n1N,outcome,[3],inactive
same,outcome,[7],inactive
same,outcome,[8],inactive
C[N+]1(C)CCCCC1,outcome,[10],inactive
same,outcome,[3],inactive
same,outcome,[7],inactive
same,outcome,[8],inactive
COP(=O)(OC)OC(Br)C(Cl)(Cl)Br (configuration not stated),outcome,[3],inactive
same,outcome,[7],inactive
same,outcome,[8],inactive
Nc1nc(N)nc(NC2CC2)n1,outcome,[8],inactive
CC(=NC#N)N(C)Cc1ccc(Cl)nc1,outcome,[3],inactive
same,outcome,[7],inactive
CC(C)=CC1C(C(=O)OCN2C(=O)C3=C(CCCC3)C2=O)C1(C)C (configuration not stated),outcome,[7],inactive
same,outcome,[8],inactive
CCOP(=S)(OCC)OC(Cl)C(Cl)(Cl)Cl (configuration not stated),outcome,[3],inactive
same,outcome,[8],inactive
same,AC50,[9],3.97 µM (active)
CCOC(=O)COc1cc(-c2nn(C)c(OC(F)F)c2Cl)c(F)cc1Cl,outcome,[3],inactive
same,outcome,[6],inactive
same,outcome,[8],inactive

# Reference: PubChem BioAssay (EPA / NIEHS)
